These results are taken from PubChem BioAssay.

Active and inactive are the calls of the source. Unless noted, how the calls were made is not given here.

The test system of test [1] is XIP peptide (Xip251-270) binding. The test can be described thus: small-molecule binders of XIP peptide, primary screen, biochemical, small-molecule microarray, fluorescence 635/667 nm, 0.1 µg/mL protein (AID 1182). The settings on record: fluorescent protein binding, 635 nm, higher = more signal, called active from +8 up or from −8 down.
The test system of another test is XIP peptide (Xip251-270). The experiment in a line: small-molecule binders of XIP peptide, primary screen, biochemical, small-molecule microarray, fluorescence 635/667 nm, 0.5 µg/mL protein (AID 1183). The settings on record: small-molecule microarray binding, fluorescence 635 nm; higher = more signal.
Test [2] is described as follows: Plasmodium falciparum growth inhibition, primary screen, strain 3D7, DAPI fluorescence, 100 nL (AID 1184).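 Further: parasites grown inside human red blood cells in medium with human serum.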 To be noted: P. falciparum 3D7 growth, 3 d, higher = more signal.
Test [3] addresses Homeobox protein Hox-A13 (Mus musculus) (UniProt Q62424). The test can be described thus: inhibitors of HoxA13-DNA binding, primary screen, biochemical, fluorescence polarization, labeled oligonucleotide (AID 1185). The settings on record: 15 min, higher = more signal, called active from +8 up or from −8 down. On the technique in general: Fluorescence polarisation rises when a labelled molecule tumbles more slowly, as on binding a larger partner.

Test [4] in a line: inhibitors of hydroxyurea-induced Chk1 phosphorylation, primary screen, imaging, HeLa, phospho-Chk1 antibody, percent positive cells (AID 1186). To be noted: hydroxyurea-induced phospho-Chk1 immunofluorescence imaging, higher = more signal.
Test [5] is described as follows: inhibitors of hydroxyurea-induced Chk1 phosphorylation, primary screen, imaging, HeLa, phospho-Chk1 nuclear intensity (AID 1187). To be noted: hydroxyurea-induced phospho-Chk1 immunofluorescence imaging, higher = more signal.

Sequence of Homeobox protein Hox-A13 (Mus musculus) (Q62424 whole entry, looked up): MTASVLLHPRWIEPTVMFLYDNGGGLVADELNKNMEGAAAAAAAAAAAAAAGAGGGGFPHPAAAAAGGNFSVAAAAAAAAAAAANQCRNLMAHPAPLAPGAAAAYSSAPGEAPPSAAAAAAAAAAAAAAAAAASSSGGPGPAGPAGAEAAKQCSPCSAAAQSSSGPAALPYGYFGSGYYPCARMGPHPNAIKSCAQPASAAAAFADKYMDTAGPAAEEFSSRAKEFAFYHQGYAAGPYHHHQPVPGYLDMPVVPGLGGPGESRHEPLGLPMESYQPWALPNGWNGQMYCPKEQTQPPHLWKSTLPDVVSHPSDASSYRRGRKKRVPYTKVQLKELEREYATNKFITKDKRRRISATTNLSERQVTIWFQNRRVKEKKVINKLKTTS

Take `NCCCCCCNC(=O)[C@H]1C[C@H]2C(=O)N[C@@H](Cc3ccccc3)C(=O)N2[C@H]1c1cccc(OCCO)c1`: the figures for the composite z-score (in test [1]; in the test on XIP peptide (Xip251-270)) were 1.16 (inactive) and 0.834, respectively. Moreover, the z-score was -0.516 in test [2], -3.36 (inactive) in test [3], -0.182 (inactive) in test [4] and -0.25 (inactive) in test [5].

In the case of `NC(=O)[C@@H]1[C@H]2C(=O)O[C@H](c3ccccc3)[C@H](c3ccccc3)N2[C@H](c2ccc(OCCO)cc2)[C@@]12C(=O)Nc1ccc(C#CC3=CCCCC3)cc12`, the values for the composite z-score (in test [1]; in the test with XIP peptide (Xip251-270)) were 0.124 (inactive) and 0.581, respectively. Moreover, the z-score was -0.962 in test [2], 1.05 (inactive) in test [3], -0.0315 (inactive) in test [4] and 0.0692 (inactive) in test [5].

`O=C(NCCN1CCOCC1)[C@@H]1c2ccccc2C(=O)N(Cc2cc(C(F)(F)F)cc(C(F)(F)F)c2)[C@H]1c1ccc(CO)cc1`: the composite z-score was 0.532 (inactive) in test [1] and 0.304 with XIP peptide (Xip251-270). Moreover, the z-score in test [2] is -1.27; in test [3], -4 (inactive); in test [4] it was -0.24 (inactive); in test [5], -0.268 (inactive).

Regarding `CCCC=C(CCC)[C@@H](NC(=O)OCC(C)C)c1ccccc1`, the composite z-score in test [1] was -0.0053 (inactive); in the test with XIP peptide (Xip251-270) it was 0.45. For the same compound, the z-score is -1.02 in test [2], 2.97 (inactive) in test [3], 0.714 (inactive) in test [4] and 0.115 (inactive) in test [5].

Take `CCCNC(=O)[C@@H]1c2ccccc2C(=O)N(Cc2ccccc2OC)[C@H]1c1ccc(CO)cc1`: the figures for the composite z-score (in test [1]; with XIP peptide (Xip251-270)) were 0.273 (inactive) and 0.85, respectively. Besides, the z-score in test [2] is -1.54; in test [3] it was -3.2 (inactive); in test [4], -0.175 (inactive); in test [5] it was -0.0848 (inactive).

As to `CC[C@@H]1C=C(C(=O)O)[C@H](c2cccc3ccccc23)N1S(=O)(=O)c1ccc(C)cc1`, the composite z-score in test [1] is 0.406 (inactive); with XIP peptide (Xip251-270), 0.437. Also, the z-score was -0.509 in test [2], -1.85 (inactive) in test [3], -1.25 (inactive) in test [4] and -1.44 (inactive) in test [5].

Take `CC(C)[Si](C#CCCCC#N)(O[C@H](c1ccccc1)c1cn(Cc2cccc(Cl)c2)nn1)C(C)C`: the composite z-score in test [1] is -0.186 (inactive); with XIP peptide (Xip251-270), 0.605. Further, the z-score in test [2] was -1.06; in test [3], -0.527 (inactive); in test [4], -0.628 (inactive); in test [5], -0.968 (inactive).

For `C=CC[C@]1(C(N)=O)N=C(c2ccc(OCCCO)cc2)O[C@H]1c1ccccc1`, the composite z-score in test [1] is 0.672 (inactive); in the test with XIP peptide (Xip251-270), 0.787. Further, the z-score was -1.09 in test [2], -6.17 (inactive) in test [3], 0.344 (inactive) in test [4] and 0.327 (inactive) in test [5].

Take `CC1CC/C=C\[C@H]2OC34C=CCN(Cc5ccccc5)C(=O)[C@H]3N(C(C)CO)C(=O)[C@@H]4C2C(=O)O1` (some centres not stated): the composite z-score in test [1] was -0.49 (inactive); in the test with XIP peptide (Xip251-270), 0.0057. The z-score was -0.562 in test [2], -5.87 (inactive) in test [3], -0.682 (inactive) in test [4] and -0.602 (inactive) in test [5].

For the compound `OCCCC1=CC(C2CC2)N(Cc2cccc(OC(F)(F)F)c2)CC1` (configuration not stated), the composite z-score in test [1] is 0.0736 (inactive); in the test on XIP peptide (Xip251-270), 0.492. For the same compound, the z-score is -1.76 in test [2], -4.21 (inactive) in test [3], -0.245 (inactive) in test [4] and 0.143 (inactive) in test [5].

In the case of `O=C1C[C@@](C(=O)NCc2ccccc2)(c2ccc([N+](=O)[O-])cc2)[C@@H](c2ccc(CO)cc2)N1CC12CC3CC(CC(C3)C1)C2`, the figures for the composite z-score (in test [1]; in the test with XIP peptide (Xip251-270)) were 1.9 (inactive) and 0.733, respectively. Moreover, the z-score in test [2] was -0.83; in test [3], -2.75 (inactive); in test [4], -0.714 (inactive); in test [5], -0.762 (inactive).

As for `COC(=O)c1c(CC[C@@H](CO)NC(=O)N[C@H](Cc2ccccc2)Cn2cc(-c3ccccn3)nn2)oc(C(C)=O)c1C(=O)OC`, the composite z-score in test [1] is 0.593 (inactive); with XIP peptide (Xip251-270), 0.0667. The z-score in test [2] was 0.0007; in test [3], -4.84 (inactive); in test [4], 0.269 (inactive); in test [5], 0.15 (inactive).

On to `COCCOC(=O)N1C(=O)[C@@]2(c3ccccc31)[C@H](C(=O)N1CCCCCCC1)[C@H]1C(=O)O[C@H](c3ccccc3)[C@H](c3ccccc3)N1[C@@H]2c1ccc(OCCO)cc1`, for which the figures for the composite z-score (in test [1]; in the test on XIP peptide (Xip251-270)) were 6.55 (inactive) and 0.992, respectively. Moreover, the z-score was -2.03 in test [2], -15.8 (active) in test [3], -0.261 (inactive) in test [4] and -0.268 (inactive) in test [5].

Turning to `[N-]=[N+]=Nc1ccccc1C[C@@]1(C(=O)N2CCCCC2)N=C(c2ccc(OCCCO)cc2)O[C@@H]1c1ccccc1N=[N+]=[N-]`, the composite z-score was 0.973 (inactive) in test [1] and 0.0553 in the test with XIP peptide (Xip251-270). In addition, the z-score was -2.42 in test [2], -4.67 (inactive) in test [3], -0.425 (inactive) in test [4] and -0.286 (inactive) in test [5].

On to `N#Cc1ccc(C(O)C2C=CC3C(=O)N(c4ccccc4)C(=O)C3N2Nc2ccccc2F)cc1` (configuration not stated), for which the composite z-score is 0.339 (inactive) in test [1] and 0.749 in the test on XIP peptide (Xip251-270). Also, the z-score in test [2] is -0.85; in test [3] it was -3.57 (inactive); in test [4], -0.395 (inactive); in test [5], -0.0743 (inactive).

In the case of `COc1ccc([C@H]2C[C@H]3C(I)=C[C@@H]2C(=O)[C@]32CO2)cc1`, the composite z-score in test [1] was -0.344 (inactive); in the test on XIP peptide (Xip251-270), 0.68. Besides, the z-score in test [2] was 0.456; in test [3] it was -1.41 (inactive); in test [4], 0.125 (inactive); in test [5], -0.217 (inactive).

`CCCCCCc1nc(-c2ccc(-c3ccc(Cl)c(Cl)c3)o2)c(C)c2c1[Si](C(C)C)(C(C)C)OC2`: the composite z-score was -0.376 (inactive) in test [1] and 0.148 in the test with XIP peptide (Xip251-270). Also, the z-score is -2.4 in test [2], -2.13 (inactive) in test [3], 0.394 (inactive) in test [4] and 0.251 (inactive) in test [5].

`CN1C(=O)C2C=CC(C(O)c3ccccc3)N(N3CCCCC3)C2C1=O` (configuration not stated): the composite z-score is 0.344 (inactive) in test [1] and 0.797 with XIP peptide (Xip251-270). In addition, the z-score in test [2] was -0.261; in test [3] it was -5.01 (inactive); in test [4], 0.246 (inactive); in test [5], -0.455 (inactive).

For `CC(C)C(=C=CC[C@H](O)c1ccc(CO)o1)CCO`, the results for the composite z-score (in test [1]; in the test on XIP peptide (Xip251-270)) were 0.352 (inactive) and 0.792, respectively. Besides, the z-score in test [2] was 1.27; in test [3] it was -4.02 (inactive); in test [4], -0.301 (inactive); in test [5] it was -0.0779 (inactive).

As for `CC(C)[C@@H](C(=O)O)n1cc(C2(O)CCCCC2)nn1`, the composite z-score was 0.142 (inactive) in test [1] and 0.297 with XIP peptide (Xip251-270). In addition, the z-score in test [2] is 0.564; in test [3], -0.619 (inactive); in test [4] it was -0.3 (inactive); in test [5], -0.12 (inactive).

With `O=C1OCCC=C[C@H]2OC34C=CCN(CCN5CCOCC5)C(=O)[C@H]3N(CCCCCO)C(=O)[C@@H]4C12` (some centres not stated), the composite z-score in test [1] was 0.272 (inactive); with XIP peptide (Xip251-270), 0.348. Besides, the z-score in test [2] was 0.124; in test [3] it was -5.57 (inactive); in test [4] it was 0.139 (inactive); in test [5] it was 0.357 (inactive).

For `O=C1C2C=CC(C(O)C=Cc3ccc([N+](=O)[O-])cc3)N(n3cnnc3)C2C(=O)N1Cc1ccccc1` (configuration not stated), the composite z-score in test [1] is 1.01 (inactive); in the test on XIP peptide (Xip251-270), 0.856. In addition, the z-score was -0.0257 in test [2], -3.97 (inactive) in test [3], -0.253 (inactive) in test [4] and -0.32 (inactive) in test [5].
